# Sampled rows, rich in hits. Any-hit rate of the full collection: about 3.3%.
# SMARCA2 act = activators of SMARCA2 function | 1% of 370,000 active | MG213 cells, MMTV-luciferase reporter, dexamethasone, overnight | activation, % at 9.1 µM; in the data active means activation above about 7.8%;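 further: 0% = vehicle wells and 100% = reference activator wells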
# 697 NFkB inh = lowers PMA/ionomycin-induced NF-kB signal in 697 B cells | 697 B-cell NF-kB luciferase reporter, 16 h | inhibition, % at 4 µM | 0.33% of 330,000 active | AID 435022; in the data active means inhibition above about 35%
# Gli-Sufu antag = antagonists of Gli-Sufu signaling | Sufu-KO-LIGHT fibroblasts, Gli luciferase reporter luminescence | 0.74% of 340,000 active | inhibition, % at 5 µM | AID 588413;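 active means inhibition above about 55%, limit read from the data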;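 further: 0% = DMSO-treated cells and 100% = wells with medium but no cells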
# Jurkat NFkB inh = lowers PMA/ionomycin-induced NF-kB signal in Jurkat cells; PMA/ionomycin-induced NF-kB luciferase reporter, luminescence; inhibition, % at 4 µM; 0.53% of 330,000 active; AID 435003; in the data active means inhibition above about 50%
# esBAF inh = inhibitors of esBAF chromatin remodeling in mouse ES cells; Bmi1-luciferase knock-in reporter, 24 h; 100% = twice the neutral-well signal; reporter increase, % at 12.5 µM; 2% of 350,000 active; in the data active means activation above about 40%;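 further: 0% = median of the plate's neutral control wells and 100% = double that signal; a rise in the Bmi1 reporter signal indicates esBAF inhibition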
# * = called active by the depositor; . = not tested or not shown.
SMILES,SMARCA2 act,697 NFkB inh,Gli-Sufu antag,Jurkat NFkB inh,esBAF inh
C[C@H](CO)N1C[C@H](C)[C@@H](CN(C)Cc2ccc(-c3ccccc3)cc2)Oc2ccc(NC(=O)Cc3cn(C)c4ccccc34)cc2C1=O,.,.,.,.,-1.9
C[C@@H]1CCCCO[C@H](CN(C)C(=O)CCCN(C)C)[C@@H](C)CN([C@H](C)CO)C(=O)c2cc(NC(=O)c3ccccc3)ccc2O1,.,.,.,.,3.5
COc1ccc(NC(=O)Nc2ccc3c(c2)C(=O)N([C@@H](C)CO)C[C@@H](C)[C@H](CN(C)CC2CCCCC2)OCCCC[C@H](C)O3)cc1,.,.,.,.,-2.3
C[C@@H]1CN([C@@H](C)CO)C(=O)c2cccc(NS(C)(=O)=O)c2O[C@@H]1CN(C)C(=O)Nc1ccccc1,.,.,.,.,4.3
COc1cccc(/C=N/NC(=O)c2cccc(N3CCCC3=O)c2)c1,5.1,-55.8,-114.2,-31.4,72.7*
COc1ccc(N2CCN(C(=O)c3ccc(CNS(=O)(=O)c4ccc(C)cc4)cc3)CC2)cc1,-1.4,-11.6,-15.7,9.3,8.0
Cc1ccc(NC(=O)C(=O)c2ccc(C)cc2)cc1,2.0,-103.5,-11.5,-133.1,75.5*
O=C(Nc1ccon1)c1sc2cc(F)ccc2c1Cl,5.3,12.5,-54.7,-70.8,70.9*
CCOC(=O)CC(NC(=O)c1cc2cccc(OC)c2oc1=O)c1ccc(OC)cc1 (stereo not drawn),2.2,-52.0,-6.5,-3.4,49.8*
CCC(=O)N1[C@H](CNC(=O)CN2CCOCC2)[C@@H](c2ccccc2)[C@@H]1CO,.,.,.,.,0.2
CC(Sc1ccccc1F)C(=O)Nc1ccc2c(c1)OCCO2 (stereo not drawn),4.9,-28.0,-49.8,6.5,99.6*
CCc1ccc(C(=O)N/N=C(\C)c2cccnc2)s1,3.7,-35.2,-39.0,-47.3,43.3*
Cc1ccc(-c2nc3cc(C)c(Br)c(C)n3c2Cc2cccc(F)c2)cc1,3.1,.,.,.,53.6*
O=C(Nc1ccc(Oc2ccccc2)cc1)C1CC1,-1.1,-15.5,-3.8,1.5,.
CCCCOc1ccc2ccccc2c1C=O,0.0,-59.8,-30.9,-30.8,73.1*
C[C@@H]1CN([C@H](C)CO)C(=O)c2cc(NC(=O)C3CC3)ccc2O[C@H]1CN(C)S(=O)(=O)c1ccc(Cl)cc1,.,.,.,.,1.6
CCOC(=O)c1sc2nc3n(c(=O)c2c1C)CCCCC3,-1.6,-92.9,-61.6,-77.5,68.1*
Cc1cc(Cl)c2oc(C(=O)N(CCO)Cc3ccccc3)c(C)c2c1,-0.4,-20.3,9.8,-12.8,-2.8
COc1ccccc1C(=O)Nn1cnc2ccccc2c1=O,0.4,-44.3,-34.6,-12.8,67.7*
NC(N)=NC(=O)c1nc(Cl)c(N2CCCCCC2)nc1N,5.0,-69.1,-39.7,-32.4,58.6*
CO[C@H]1CN(C)C(=O)c2cc(NC(C)=O)ccc2OC[C@H](C)N(C(=O)CC2CC2)C[C@@H]1C,.,.,.,.,-5.3
COc1ccc(CN2CCN(CCCc3ccccc3)C(CCO)C2)cc1OC (stereo not drawn),-4.0,-5.5,-7.9,-5.8,3.7
Cc1ccc(-c2nc3ccc(Br)cn3c2Cc2cccc(Cl)c2)cc1,3.1,.,.,.,43.4*
O=C(Nc1ccc2c(c1)OCO2)c1cc(-c2cccc(O)c2)on1,2.2,6.2,-31.9,-92.3,43.1*
COc1ccc(/C=N/NC(=O)c2ccc(N3CCCC3=O)cc2)cc1,-2.8,-15.2,-7.2,13.0,6.3
SMILES,SMARCA2 act,697 NFkB inh,Gli-Sufu antag,Jurkat NFkB inh,esBAF inh
CC(C)Cc1ccc(-c2cc3nc(NCCCn4ccnc4)ccn3n2)cc1,-3.9,.,.,.,61.1*
NC1=NC[C@H](Cc2ccc(O)cc2)N1CCc1cc(C(F)(F)F)cc(C(F)(F)F)c1,-1.0,-2.0,-17.1,2.3,-5.2
CCC(C)NC(=O)CNC(=S)N(Cc1ccc(F)cc1)C1CCCCC1 (stereo not drawn),-2.3,-7.4,4.8,4.5,.
Cc1ccc(NCc2nc3ccccc3n2C)cc1,4.2,-109.5,-62.8,-105.5,71.7*
CCCCc1nnc(NC(=O)c2oc3ccccc3c2C)s1,-1.5,-52.6,-34.6,-27.4,62.7*
CC(C)OC(=O)c1ccc2ccc(-c3ccccc3)nc2c1,6.2,.,.,.,54.6*
CCCc1nn(C)c(C(=O)Nc2ccc(C)c(C)c2)c1Cl,-0.5,-73.3,-47.6,-52.5,70.4*
CC1(C)CC(=O)c2sc(N3CCCCC3)nc2C1,3.6,-26.6,8.4,-45.2,50.8*
CCC(CC)C(=O)NCCc1cc2cc(C)c(C)cc2[nH]c1=O,-1.4,-1.1,3.1,-3.5,-0.5
COCc1nc(-c2ccc(-c3ccccc3)nc2OC)no1,6.2,-34.0,-57.0,-42.1,66.4*
C[C@H](CO)N1C[C@H](C)[C@@H](CN(C)C(=O)c2ccccc2)OCCCC[C@H](C)Oc2ccc(NS(C)(=O)=O)cc2C1=O,.,.,.,.,4.5
CCOCCCNC(=O)c1ccc(Br)cc1,2.0,-25.0,-31.6,-28.1,22.8
CC(C)(C)c1ccc(C(=O)NCc2ccccc2)cc1,2.7,-59.1,-33.8,-35.5,.
O=C(C[C@@H]1C=C[C@@H](NS(=O)(=O)c2ccc(F)cc2)[C@H](CO)O1)NCc1ccncn1,.,.,.,.,-4.1
Cc1noc(C)c1NC(=O)N(C)C[C@H]1OCCCC[C@H](C)Oc2ccc(N(C)C)cc2C(=O)N([C@H](C)CO)C[C@H]1C,.,.,.,.,5.3
C[C@@H]1CCCCO[C@@H](CN(C)S(=O)(=O)c2ccccc2)[C@H](C)CN([C@@H](C)CO)C(=O)c2cc(NC(=O)Nc3ccc(C(F)(F)F)cc3)ccc2O1,.,.,.,.,2.0
CCSc1nnc([C@@H](NC(=O)OC(C)(C)C)C(C)C)o1,-4.8,-10.3,8.8,10.5,.
CCc1cc(C(=O)NNC(=S)Nc2cccc(C)c2)cs1,3.0,-56.7,-15.5,-71.4,50.0*
C[C@@H]1CN([C@H](C)CO)C(=O)Cc2cc(NC(=O)C3CC3)ccc2O[C@H]1CN(C)S(C)(=O)=O,.,.,.,.,0.2
Oc1ccc(/C=N/Nc2ncc(Cl)cc2Cl)cc1,4.6,-58.4,-9.8,-88.8,44.3*
O=C(NCCc1cccc(Cl)c1)c1cccs1,3.9,-93.1,-79.4,-92.1,63.5*
c1cncc(CSc2ccc(-c3cccs3)nn2)c1,-1.1,-18.6,-33.5,-42.5,56.3*
COc1cccc(-c2cc3nc(NCc4ccc5occc5c4)n(C)c(=O)c3s2)c1,-0.5,.,.,.,61.0*
Cn1c(C(=O)NCc2ccccn2)cc2c(=O)n3ccccc3nc21,3.9,-79.2,-62.8,-72.6,53.6*
Cc1ccc(C(=O)NCCC(=O)N2CCOCC2)cc1,5.0,-82.2,-65.9,-93.4,.
SMILES,SMARCA2 act,697 NFkB inh,Gli-Sufu antag,Jurkat NFkB inh,esBAF inh
COc1ccc(S(=O)(=O)N(C)C[C@@H]2Oc3c(NC(=O)c4cc(C)nn4C)cccc3C(=O)N([C@@H](C)CO)C[C@@H]2C)cc1,.,.,.,.,-2.0
C=CCn1c(=O)c(C(=O)Nc2ccccc2C)c(O)c2ccccc21,1.8,-149.6,-87.6,-72.3,61.2*
O=C(Nc1ccc2c3c(cccc13)CC2)c1ccccc1,-0.2,.,.,.,48.2*
Cc1sc2ncnc(N3CCN(S(=O)(=O)c4ccc(Br)cc4)CC3)c2c1C,0.1,-38.8,49.6,17.4,-8.8
CCNC(=O)C[C@H]1C=C[C@H](NS(=O)(=O)c2ccc(F)cc2)[C@@H](CO)O1,.,.,.,.,-2.6
CCOC(=O)/C(=C/C=C1\Sc2cc(C)c(C)cc2N1CC)C(C)=O,0.2,.,28.5,.,.

# Bioassay records from PubChem.
